# Measurements from PubChem BioAssay AID720490 (Broad Institute, 2013).
# Potency and affinity values are given separately. Unmarked numbers belong to inactive results.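 The calls were made as follows: active = compound whose fitted half-maximal concentration for signal loss stays within twice its top tested dose in every run; inconclusive = runs not all active and not all inactive; inactive = every run inactive.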
# Assay: Shn3 3'UTR reporter signal decrease – cell-based, Clone20 osteoblasts, firefly luciferase, cherry-pick, set 2, Schnurri-3 inhibitor project, dose response (AID 720490)
# Settings: Clone20 osteoblast Shn3 3'UTR firefly luciferase, 24 h; series mostly up to 35 µM; activity change, negative = inhibition: at the top concentration
row,Structure (SMILES),"activity change, negative = inhibition"
1,CCN(CC)Cc1c(O)ccc2c1O/C(=C\C=C\c1ccccc1)C2=O,0.079%
2,O=C1S/C(=C\c2ccc(N3CCOCC3)o2)C(=O)N1Cc1c(F)cccc1Cl,-0.988%
3,CCOC(=O)Cn1c(S(=O)(=O)Cc2ccccc2Cl)nc(-c2ccccc2)c1-c1ccccc1,-13.2%
4,CCOC(=O)c1cn(CC(=O)Nc2cccc(Cl)c2C)nn1,3.38%
